Bioassay records as filed in PubChem.
EPAC2 antagonist: blocks human EPAC2 exchange factor; EPAC2 GEF exchange of Rap1B-BODIPY-GDP, fluorescence; Q8WZA2; Potency, µM (top dose mostly 114 µM), most hits filed as inhibitors; hit rate 0.18% among 360,000; AID 720708; further: nearly all actives have a fitted effect of over 45% in size
EPAC2 agonist: EPAC2 (human) agonism | EPAC2 activation, biochemical qHTS; response scale: 100% = 6.5 mM cAMP response | Potency, µM (titrated, usually from 154 µM), actives largely listed as activators | hit rate 0.079% among 360,000 | AID 720711; further: nearly all actives have a fitted effect of over 50% in size
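Guanine nucleotide exchange by EPAC2 is measured as reduced fluorescence of BODIPY-GDP once it is released from 250 nM Rap1B. Plates are read kinetically for 30 min at room temperature; results are scaled to 6.5 mM cAMP.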
EPAC1 antag: EPAC1 (human) antagonism; O95398; EPAC1 GEF assay, Rap1b-BODIPY-GDP exchange fluorescence; Potency, µM (titrated, usually from 115 µM), hits mostly inhibitors; hit rate 0.14% among 360,000; further: nearly all actives have a fitted effect of over 50% in size
BRCA1 expr up: activators of BRCA1 expression | MCF7-BRCA1-FFLuc reporter, luminescence, 48 h; response scale: scaled: vehicle 0%, 10 µM genistein 100% | Potency, µM (doses to about 46.1 µM), hits mostly activators | hit rate 1.1% among 380,000; further: nearly all actives have a fitted effect of over 80% in size
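MCF7-BRCA1-FFLuc cells, 2000/well in phenol-red-free MEM, attached 2 h then treated 48 h at 37 C. Luciferase luminescence read 15 min after reagent; normalized to genistein maximum activation (10microM) and DMSO, concentration-response fitted.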
RGS4 inhibitor: inhibitors of human regulator of G protein signaling 4; AID 504845; hit rate 0.039% among 390,000; Transcreener GDP fluorescence polarization, RGS4-accelerated GTP hydrolysis; Potency, µM (doses to about 114 µM), usual class: inhibitors; further: nearly all actives have a fitted effect of over 75% in size
Target sequence (P49798 whole entry, looked up): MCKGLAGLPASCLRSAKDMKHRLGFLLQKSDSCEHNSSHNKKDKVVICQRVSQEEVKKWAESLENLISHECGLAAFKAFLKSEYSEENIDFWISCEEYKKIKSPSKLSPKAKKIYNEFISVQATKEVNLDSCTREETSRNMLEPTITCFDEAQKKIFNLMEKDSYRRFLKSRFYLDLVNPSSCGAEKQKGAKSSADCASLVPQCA
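MLSMR compounds (23 nl, pin-transferred) preincubated 10 min at room temperature with a 500nM (2x) first reagent, then RGS4 at 900nM (2x) plus Transcreener GDP mix added; fluorescence polarization (620/688 nm) read before and after 90 min at 30 °C.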
EPAC1 agonist: activates human EPAC1 exchange factor | O95398 | EPAC1 agonist qHTS, biochemical assay; response scale: 100% = response to 6.5 mM cAMP | Potency, µM (titrated, usually from 154 µM), actives largely listed as activators | hit rate 0.073% among 360,000 | AID 720707; further: nearly all actives have a fitted effect of over 60% in size
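Multi-concentration qHTS readout: loss of Rap1B-bound BODIPY-GDP fluorescence driven by 100 nM EPAC1 with excess GDP (50 uM), monitored kinetically at room temperature; agonist response expressed relative to 6.5 mM cAMP.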
Of the large screens only hits and unclear results are named; the others gave an inactive call. This is a sample that favours compounds with a hit; in the whole collection about 1.3% have one here. The call rests on the fitted dose curve; in most records, active means well fitted curve in the direction sought with a large enough effect; inconclusive means small, poorly fitted or top-dose-only effect, or another doubt; inactive means no such curve, though single readings can be large; an effect the other way counts as inactive or inconclusive.

COc1c(Cl)cc(Cl)cc1C(=O)Nc1ccc(CN2CCOCC2)cc1	none
C/C(N)=C(/C#N)C(=O)CSc1nc2ccccc2[nH]1	BRCA1 expr up 7.9µM
O=C(NCc1ccco1)c1cc(-c2ccc(F)cc2)on1	BRCA1 expr up 8.91µM
Fc1ccc(CSc2nnc(-c3cccs3)o2)cc1	BRCA1 expr up inconclusive
O=C(CN1C(=O)N/C(=C\c2ccccc2OCc2ccc(C(=O)O)cc2)C1=O)Nc1ccc(F)cc1	EPAC1 antag inconclusive
Cc1cccc(COc2ccc(/C=N/NC(=O)c3nnn(-c4nonc4N)c3CN3CCCCC3)cc2)c1	none
C#CCOCCOCCOCCNc1nc(N2CCN(C(=O)CCCCCCCCCCNC(=O)[C@@H](CCSC)n3cc(CCO)nn3)CC2)nc(N2CCN(C(=O)CCCCCCCCCCNC(=O)[C@H]([C@@H](C)CC)n3cc(CCCCCN)nn3)CC2)n1	EPAC2 antagonist inconclusive, EPAC2 agonist inconclusive, EPAC1 antag 45µM, EPAC1 agonist inconclusive
C=CCn1c(N)c(C(=O)NCCC2=CCCCC2)sc1=S	BRCA1 expr up 13µM
NC1=NC(=O)/C(=C\c2ccc(-c3ccccc3[N+](=O)[O-])o2)S1	none (no result: EPAC2 antagonist, EPAC2 agonist, EPAC1 antag, RGS4 inhibitor, EPAC1 agonist)
Cc1ccc(-n2c(O)c(C=Nc3ccccc3-c3n[nH]c(=S)[nH]c3=O)c3ccccc3c2=O)c(C)c1	RGS4 inhibitor inconclusive
CCN1C(=O)/C(=C/C=C2/SCCN2C)SC1=S	EPAC2 agonist 35µM, BRCA1 expr up inconclusive, EPAC1 agonist 100µM
Cc1ccc(C)c2nc3sc(C(=O)N4CCCc5ccccc54)c(N)c3cc12	EPAC2 agonist 112µM, EPAC1 agonist inconclusive
COC(=O)Cn1c(C)nc2c(sc3nc(C)cc(C)c32)c1=O	BRCA1 expr up 6.31µM
CCOC(=O)c1sc(NC(=O)c2ccc(Cl)s2)cc1C	BRCA1 expr up 4.5µM
CCOC(=O)c1ccc(NC(=S)Nc2ccc(C)cc2)cc1	BRCA1 expr up 13µM
c1ccc(NNC2=NCCS2)cc1	RGS4 inhibitor inconclusive
CC(=O)Oc1ccc2occ(C(=O)c3cccs3)c2c1	BRCA1 expr up inconclusive
O=C(Cn1ccsc1=NC(=O)C(F)(F)F)c1ccccc1	BRCA1 expr up 7.94µM
COc1ccc(NC(=O)CN(C)C(=O)CNC(=O)c2sc3ccccc3c2Cl)cc1	BRCA1 expr up 7.94µM
CCCC(=O)Nc1ccc(C(=O)COC(=O)C2=COCCO2)cc1	none
O=C(CSc1nc(N2CCCCC2)nc(N2CCCCC2)n1)N1CCN(c2ccccc2)CC1	none
CSc1nc2ccc3nc(NC(=O)c4cccs4)sc3c2s1	BRCA1 expr up 8.9µM, RGS4 inhibitor inconclusive
C/C(N)=C(/C#N)C(=O)CSc1ncnc2ccccc12	none
CCCc1cc(=O)[nH]c(SCC(=O)Nc2nc3ccc(OCC)cc3s2)n1	none
Cc1nnc(NC(=O)c2ccccc2)s1	none (no result: EPAC2 antagonist, EPAC2 agonist, EPAC1 antag, BRCA1 expr up, EPAC1 agonist)
COc1cccc(NC(=O)CN(C)C(=O)CNC(=O)c2sc3ccccc3c2Cl)c1	BRCA1 expr up inconclusive
CCCS/C(N)=N/N=C/c1cc(C)ccc1O	BRCA1 expr up inconclusive
COCCNC(=O)c1cc2oc3ccccc3c2n1C	BRCA1 expr up 10µM
COc1ccc2c(c1)Sc1ccccc1N2	none
COc1ccc(NC(=O)Nc2nc3c(s2)CCCC3)cc1	BRCA1 expr up inconclusive
Cc1nc2c(ccc3nc(NC(=O)c4ccc5c(c4)OCCO5)sc32)s1	BRCA1 expr up 2.82µM
O=C(O)CCN1C(=O)/C(=C\c2cccc(OCC(=O)Nc3ccc(Cl)cc3)c2)SC1=S	EPAC1 antag inconclusive, EPAC1 agonist inconclusive
COc1cccc(NC(=O)Nc2ccccc2Br)c1	BRCA1 expr up 10µM
O=C(N/N=C/c1ccccc1[N+](=O)[O-])c1cccs1	BRCA1 expr up inconclusive
CCC(=O)c1cn(CC(=O)NCc2ccco2)c2ccccc12	BRCA1 expr up 11µM, RGS4 inhibitor inconclusive
Fc1ccc(Cc2nnc(-c3cccs3)o2)cc1	BRCA1 expr up 10µM
CCN(CC)CCCN(C(=O)c1cccs1)c1nc(-c2ccc(OC)cc2)cs1	none
O=[N+]([O-])c1ccc(Nc2ccc(F)cc2)nc1	none
O=c1[nH]c(N2CCOCC2)nc2ncn(Cc3ccccc3)c12	none
Cc1ccc2nc(Nc3ccccc3)c(/C=N/O)c(=O)n2c1	EPAC1 antag inconclusive
CCCOc1ccc(-c2nc(C#N)c(N3CCC(C(N)=O)CC3)o2)cc1	none
COC(=O)[C@@H](C)NC(=O)c1ccc2oc(CCc3ccccc3)nc2c1	BRCA1 expr up 11.2µM
O=c1cc(-c2ccccc2Cl)oc2cc(O)cc(O)c12	BRCA1 expr up inconclusive
Cc1cccc(C(=O)NC(=O)Nc2c(C)cc(C)nc2C)c1	EPAC1 antag inconclusive, BRCA1 expr up 3.98µM
COc1ccc(CN(CCC(c2ccccc2)c2ccco2)C(=O)c2ccco2)cc1 (configuration not stated)	EPAC2 antagonist inconclusive, EPAC1 antag inconclusive, RGS4 inhibitor inconclusive
CCOC(=O)c1ccc(NC(=O)Nc2cccc(C)n2)cc1	none
Cc1cccc(NC(=O)Nc2cc(C)cc(C)n2)c1	BRCA1 expr up 3.5µM
CN1/C(=C\C=C2/SC(=S)N(CC(=O)O)C2=O)C(C)(C)c2ccccc21	EPAC2 agonist 112µM, EPAC1 agonist 63µM
O=C(O)C1C2C=CC(C2)C1C(=O)NCc1cccc(Cl)c1 (configuration not stated)	none
O=C(CCCN1C(=O)/C(=C\c2ccccc2)SC1=S)Nc1cccc(C(=O)O)c1	none
C(#Cc1ccccc1)Cn1nnc2ccccc21	BRCA1 expr up 13µM
CCSc1nnc(Nc2ccc(C)cc2)s1	BRCA1 expr up 10µM
CC(=O)c1cccc(-c2csc(N3CCC(C(N)=O)CC3)n2)c1	none
CCN(CC)C(=O)c1sc(N)c(C(=O)OC(C)C)c1C	none
CCC1(c2ccccc2)NC(=O)N(CC(=O)Nc2ccc(OC)nc2)C1=O (configuration not stated)	EPAC2 agonist inconclusive, EPAC1 agonist 100µM
COCCNC(=O)CN1N=C(c2ccc(OC)cc2)CCC1=O	none
O=C(NC(=S)Nc1cccnc1Cl)c1ccc(F)cc1	BRCA1 expr up 10µM
COc1ccc(C(=O)NCc2ccc(C)cc2)cc1S(=O)(=O)N1CCOCC1	none (no result: RGS4 inhibitor)
CCSc1nnc(NC(=O)c2cc3c(s2)CCCC3)s1	BRCA1 expr up 7.94µM
O=C1CSC(=S)N1/N=C/c1ccc(O)c(O)c1O	EPAC1 antag 25.1µM
N=C1/C(=C\c2coc3ccc(O)cc3c2=O)C(=O)N=C2SC=CN12	EPAC2 agonist 63.1µM, EPAC1 agonist 89.1µM
COc1ccc(OC)c(C(=O)CSc2nnc(C3CC3)n2C2CC2)c1	none (no result: RGS4 inhibitor)
CC(NC(=O)COc1ccccc1-c1ccccc1)c1ccccc1 (configuration not stated)	EPAC2 antagonist 39.8µM
O=[N+]([O-])c1cccc(/C=N/N2CCN(Cc3ccc(Cl)cc3)CC2)c1	none
CC1=CC(C)(C)N2C(=O)C(=Nc3ccc(O)cc3)c3cccc1c32	EPAC2 antagonist inconclusive, EPAC1 antag 79.4µM
